High-throughput results as filed in PubChem BioAssay.
MITF primary: blocks human microphthalmia-associated transcription factor. O75030. AlphaScreen MITF homodimerization, bead proximity signal. inhibition, % at 2.6 µM. hit rate 0.91% among 650,000; in the data active = inhibition above about 50%
Target sequence (O75030 whole entry, looked up): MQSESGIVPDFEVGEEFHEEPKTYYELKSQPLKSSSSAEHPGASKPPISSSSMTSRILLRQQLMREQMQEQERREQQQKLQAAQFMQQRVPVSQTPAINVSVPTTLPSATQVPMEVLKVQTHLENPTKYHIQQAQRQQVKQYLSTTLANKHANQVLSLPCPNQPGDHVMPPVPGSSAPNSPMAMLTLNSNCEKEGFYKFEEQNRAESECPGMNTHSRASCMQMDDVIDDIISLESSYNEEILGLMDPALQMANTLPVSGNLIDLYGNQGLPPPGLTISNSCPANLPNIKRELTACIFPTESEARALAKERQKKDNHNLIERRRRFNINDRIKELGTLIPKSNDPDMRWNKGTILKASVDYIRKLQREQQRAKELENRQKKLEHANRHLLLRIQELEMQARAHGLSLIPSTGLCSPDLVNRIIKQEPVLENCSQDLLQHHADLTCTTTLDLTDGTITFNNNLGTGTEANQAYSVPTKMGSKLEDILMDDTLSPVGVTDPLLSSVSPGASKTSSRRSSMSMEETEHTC
GPR151 ag: human GPR151 activation | PathHunter beta-arrestin GPR151 cells, luminescence | activation, % at 11.2 µM | hit rate 1% among 650,000; in the data active = activation above about 4.9%
FBW7 act: activators of human E3 ligase FBW7. AlphaScreen FBW7–phospho-cyclin E peptide binding, activator screen. normalized activity (activation), % at 26.1 µM. AID 1259310. hit rate 0.13% among 650,000. Q969H0; in the data active = normalized activity above about 1.9%;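 also: purified mutant Fbw7 with reduced substrate affinity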
TEAD-YAP block: TEAD-YAP interaction inhibition; HEK-TIYL cells, TEAD-Gal4/YAP UAS-luciferase luminescence; inhibition, % at 9.12 µM; hit rate 1.4% among 640,000; AID 1259422; in the data active = inhibition above about 32%
Numbers stand for hits; – = inactive. Rows were chosen to be rich in hits. Some 3.5% of all compounds tested hit in one or more screens of this group.

SMILES	MITF primary	GPR151 ag	FBW7 act	TEAD-YAP block
C=CCn1c(O)c(C2=c3cc(C)ccc3=NC2=O)sc1=S	–	–	–	–
c1cncc(CNc2nc(NC3CC3)c3ncn(-c4ccsc4)c3n2)c1	–	–	–	40
CCN(CC)c1ccc2cc(C(=O)Nc3cccc(C)c3)c(=N)oc2c1	–	–	2.4	–
Oc1ccc(CCNc2ccnc(Nc3ccc(-n4ccnc4)cc3)n2)cc1	–	–	–	43
CCOc1cc(CN2CCCCC2)ccc1OC	–	–	–	–
O=C(N/N=C/c1cccnc1)C1=NNC(c2ccccc2)(c2ccccc2)C1	–	–	–	–
CCOC(=O)CSc1nc2c(c(=O)n1-c1ccc(Br)cc1)SCC2	–	–	–	–
COCCCNc1ncnc2c1cnn2-c1ccccc1	–	–	–	42.5
C=CCNC(=O)c1c(-c2ccccc2)nc2cc(C)ccn12	–	–	1.9	–
CN(C)c1cccc(C(=O)OCC(=O)NC(C)(C)C)c1	–	–	–	–
COC(=O)c1c(NC(=O)c2cc3ccccc3c(=O)o2)sc2c1CCCCC2	–	–	–	–
C=CCN1C(=O)/C(=C/c2cc(C)n(-c3cccc(C(=O)O)c3C)c2C)C(=O)NC1=S	53.2	–	–	–
COc1cc(Cl)c(C)cc1NC(=O)COC(=O)C(CC(C)C)NC(N)=O (centres undefined)	–	–	–	–
Cc1ccc(C(=O)N/N=C/c2cc(Br)ccc2O)cn1	84	–	–	50
O=C(/C=C/c1ccccc1)Nc1sc2c(c1C(=O)O)CCCC2	–	–	–	49.1
CCOC(=O)c1c(NC(=O)CN2CCN(CC)C(=O)C2=O)sc2c1CCCC2	–	–	–	44.5
CCOC(=O)CNC(=O)c1sc2nc(C)nc(N(C)c3ccc(C(C)C)cc3)c2c1C	–	–	2.3	–
CCOc1ccccc1N1CCN(C(=O)c2cc(-c3cccc(C)c3)nc3ccccc23)CC1	–	–	–	41.8
CNC(=O)c1ccccc1Nc1cc(Nc2cccnc2)ncc1C(F)(F)F	–	–	–	–
CC(C)NCCOCCOc1c(Cl)cccc1Cl	–	–	–	–
Cc1cccc(NCc2ccccc2O)c1C	–	–	–	–
Nn1c(SCC(=O)N2CCCC2)nnc1-c1ccc(Cl)cc1Cl	–	–	–	–
CNC(=O)c1cccnc1Nc1cc(NC(=O)Cc2ccc(OC)cc2)ncc1C(F)(F)F	–	–	–	70
COc1ccc(-c2nn(CN3CCN(C)CC3)c(=S)o2)cc1	–	–	–	–
COCC(C)n1c(C)cc(C(=O)COC(=O)c2cccn2C)c1C (centres undefined)	–	–	–	67
SMILES	MITF primary	GPR151 ag	FBW7 act	TEAD-YAP block
Cc1ccccc1CC1(CO)CCCN(C(=O)CN2CCCC2=O)C1 (centres undefined)	–	–	–	–
Cc1ccc(-c2cc(NC(=O)CCl)on2)cc1	–	–	–	–
Cc1cc2cc3c(cc2c(C)n1)c1ccccc1n3C	–	–	–	62.8
CCOC(=O)[C@@H]1Nc2ccc(C(=O)O)cc2[C@@H]2C=CC[C@H]12	73.7	–	–	–
O=C(Cc1ccccc1)n1nc(-c2cccnc2)nc1NCc1ccccc1	–	–	–	–
OC(CN1C2=NCCCN2c2ccccc21)c1ccc2c(c1)OCO2 (centres undefined)	–	–	–	–
O=C(O)/C=C/C(=O)NC1CCCCCCC1	–	–	–	–
NS(=O)(=O)c1ccc(NS(=O)(=O)c2ccc(O)c(C(=O)O)c2)cc1	–	–	–	–
O=C(Nc1ccc(Oc2ccccc2)cc1)c1ccc(F)c(S(=O)(=O)N2CCC3(CC2)OCCO3)c1	–	–	–	61.0
CCc1ccc(CN2CCN(C(=O)c3ccc(F)cc3)CC2)cc1	–	–	–	37
CCN(CC)c1ccc2c(C)cc(=O)oc2c1	–	–	–	–
COC(=O)c1nn(-c2ccc(-c3ccccc3)cc2)cc1O	–	–	–	81
COc1ccc(-c2cc(C(=O)N/N=C/c3c(C)[nH]c4ccccc34)[nH]n2)cc1OC	–	–	–	45
O=C(Cc1ccc(Cl)cc1)Nc1ncc([N+](=O)[O-])s1	–	–	–	–
Cc1cc(F)ccc1NC(=O)CC(C)S(=O)(=O)c1ccc2c(c1)SC(C)C(=O)N2 (centres undefined)	–	–	–	–
CCOc1ccc(C(C)=O)cc1CSc1nnc(Nc2ccccc2)s1	–	–	–	35
COc1ccc(/C=C/C(=O)N2CCc3ccccc32)cc1	–	–	–	74
Cc1ccc([N+](=O)[O-])cc1S(=O)(=O)Nc1ccc(-c2cn3cccc(C)c3n2)cc1	–	–	–	–
COc1cc(C2C=C(c3cccs3)Nc3ncnn32)cc(OC)c1OC (centres undefined)	–	–	–	65
Nc1ncc(Br)cc1S(=O)(=O)NC1CCCCC1	–	–	–	–
OCCCNc1ccc2ncc(-c3ccccc3F)n2n1	–	–	–	56
O=C(NCc1ccccc1)C(c1ccccc1)N(Cc1cccs1)C(=O)c1cnccn1 (centres undefined)	–	–	–	34
COc1ccc(/C=N/NC(=O)C(=O)Nc2ccc(C)cc2)cc1	–	–	–	–
Cc1nc2nc(CC(=O)NCc3ccccc3)nn2c(C)c1Cc1cccc(Cl)c1	–	–	–	55.5
O=C(Nc1ccccc1[N+](=O)[O-])c1cccc(F)c1	–	–	–	–
SMILES	MITF primary	GPR151 ag	FBW7 act	TEAD-YAP block
CCOc1ccc(NC(=O)CNC(=O)c2nn(-c3ccc(OC)c(OC)c3)c(=O)c3ccccc23)cc1	–	–	–	–
CC(C)(C)C(=O)Nc1ccc(NC(=O)c2cccs2)nc1	–	–	–	94
COC(=O)C(Cc1c[nH]c2ccccc12)NC(=O)C(C)C (centres undefined)	–	–	–	–
O=c1c(C=NCCc2ccccn2)c(CSc2ccc(Cl)cc2)[nH]n1-c1nc2ccccc2s1	65.1	–	–	–
COc1ccc([C@@H]2C[C@H]3CN(C4Cc5ccccc5C4)C(=O)[C@]34CCCN24)cc1O	–	–	–	–
Cc1cc(/C=C2\Sc3ccccc3N2C)cc(C)[n+]1CCCN1CCOCC1	–	–	–	41
O=C1c2ccccc2-c2onc3c(N4CCOCC4)cc(NCCN4CCCC4)c1c23	61	–	–	–
CN1CCN(c2ncnc3c2cnn3-c2ccc(Cl)cc2)CC1	–	–	–	67
CCOc1ccc(C(=O)Nc2ccc(-n3nncc3-c3ccc(OC)c(OC)c3)cc2)cc1	–	–	–	–
COc1cc(NC(=O)c2ccc3nc(-c4ccc(C(N)=O)cc4)sc3c2)cc(OC)c1OC	–	–	–	46
CCOC(=O)Cn1cc(C=O)c2ccccc21	–	–	–	–
COc1ccc(C2=CC(c3ccc(F)cc3)n3ncnc3N2)cc1 (centres undefined)	–	–	–	–
COc1cc(/C=C(\C#N)C(=O)Nc2ccc(Cl)cc2)cc([N+](=O)[O-])c1O	–	–	–	–
Cc1cc(C(=O)N/N=C/c2cc([N+](=O)[O-])ccc2O)n[nH]1	59	–	–	–
COc1cccc(Nc2cc(C)nc3nnnn23)c1	–	–	–	–
CC(C)c1ccc2nc3sc(C(=O)Nc4nccs4)c(N)c3cc2c1	–	–	–	66
